From PubChem BioAssay (Tox21)
Inconclusive results are not listed. Active and inactive are the calls of the source. Unless noted, calls come from the whole dose curve; as a rule, active = well fitted curve in the direction sought with a large enough effect in the repeat runs; inconclusive = weak or mixed curves; inactive = no such curve, though single readings can be large; an effect the other way counts as inactive or inconclusive.

Legend:
[1] = qHTS assay to identify small molecule antagonists of the vitamin D receptor (VDR) signaling pathway - cell viability counter screen (AID 743225); note: % is set by controls: 0 for no effect and ±100 for the full control effect; nearly all actives have a fitted effect of over 50% in size
Outline: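 HEK293T VDR-bla; cpd + 1a,25-(OH)2D3 3 nM final, 16 h 37C/5% CO2; B/G FRET substrate 2 h RT; then CellTiter-Glo 30 min RT, luminescence.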

[2] = qHTS assay to identify small molecule agonists of the NFkB signaling pathway (AID 1159509; active = well fitted curve in the direction sought with a large enough effect in the signal ratio in the repeat runs, not every such curve was filed as active; the % refers to the signal ratio; note: series mostly up to about 61 µM; % is set by controls: 0 for no effect and ±100 for the full control effect)
Outline: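 NFkB-bla ME-180 cells with a beta-lactamase reporter under an NF-kB response element were plated overnight, treated with compounds in DMSO for 5 hr at 37 C, then loaded with FRET substrate for 1.5 hr at room temperature.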

[3] = qHTS assay to identify small molecule agonists of the NFkB signaling pathway - cell viability counter screen (AID 1159515; calls by dose curve; note: series mostly up to about 61 µM; % is set by controls: 0 for no effect and ±100 for the full control effect; nearly all actives have a fitted effect of over 55% in size)
Outline: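 Viability in NFkB-bla ME-180 cells was measured by CellTiter-Glo luminescence, 30 min room temperature, in wells already treated 5 hr with compounds and read for reporter FRET.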

[4] = qHTS assay to identify small molecule agonists of the endoplasmic reticulum stress response signaling pathway (AID 1159516; active = well fitted activation curve with a large enough effect in the signal ratio in the repeat runs, not every such curve was filed as active; the % refers to the signal ratio; note: % is set by controls: 0 for no effect and ±100 for the full control effect)
Outline: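 ER stress element reporter (bla) in HeLa. 1,500 cells/well, overnight attachment; 5 hr compound; 2 hr RT substrate; dual-emission fluorescence.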

[5] = qHTS assay to identify small molecule agonists of the endoplasmic reticulum stress response signaling pathway - cell viability counter screen (AID 1159517; calls by dose curve;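 note: HeLa cells carrying an ER stress response element beta-lactamase reporter; series mostly up to about 61 µM; % is set by controls: 0 for no effect and ±100 for the full control effect; nearly all actives have a fitted effect of over 50% in size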)
Outline: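 Cells, HeLa ESRE-bla; density, 1,500/well; dosing, 5 hr at 37 C, 5% CO2; readout, CellTiter-Glo luminescence after 30 min RT.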

[6] = qHTS assay to identify small molecule antagonists of the retinoid-related orphan receptor gamma (ROR-gamma) signaling pathway - cell viability counter screen (AID 1159520); note: % is set by controls: 0 for no effect and ±100 for the full control effect; nearly all actives have a fitted effect of over 50% in size
Outline: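 Cytotoxicity was read from cellular ATP (CellTiter-Glo luminescence) after 16 hr at 37 C with 1 uM doxycycline induction. The inducer was added 2 hr after compound transfer to Tet-on ROR gamma CHO cells.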

[7] = target: Nuclear receptor ROR-gamma (Homo sapiens) (UniProt P51449); assay: qHTS assay to identify small molecule antagonists of the retinoid-related orphan receptor gamma (ROR-gamma) signaling pathway (AID 1159521;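 note: CHO cells with doxycycline inducible ROR-gamma driving an RORE luciferase reporter; top concentration of the series differs between compounds; % is set by controls: 0 for no effect and ±100 for the full control effect; nearly all actives have a fitted effect of over 50% in size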)
Outline: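 Cells were plated, rested 4 h at 37 C, exposed to compounds for 2 h, then given 1 uM final doxycycline hyclate to induce RORγ expression. After 16 h, ONE-Glo luminescence from the ROR response element reporter was measured.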

[8] = qHTS assay to identify small molecule agonists of the AP-1 signaling pathway - cell viability counter screen (AID 1159525; calls by dose curve; note: nearly all actives have a fitted effect of over 55% in size)
Outline: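 Luminescent ATP readout (Cell Titer Glo, 30 min RT), normalised to DMSO and tetra n-octyl ammonium bromide controls. Cells were ME-180 AP-1-bla in 0.5% dialyzed FBS Opti-MEM, with a 5 h, 37 °C compound exposure.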

[9] = qHTS assay to identify small molecule agonists of the AP-1 signaling pathway (AID 1159526; calls by dose curve; note: % is set by controls: 0 for no effect and ±100 for the full control effect)
[10] = target: Retinoic acid receptor RXR-alpha (Homo sapiens) (UniProt P19793); assay: qHTS assay to identify small molecule agonists of the RXR signaling pathway (AID 1159527; calls by dose curve; note: nearly all actives have a fitted effect of over 35% in size; note: potency is the fitted concentration of half-maximal effect)
Retinoic acid receptor RXR-alpha (Homo sapiens), sequence (P19793 whole entry, looked up): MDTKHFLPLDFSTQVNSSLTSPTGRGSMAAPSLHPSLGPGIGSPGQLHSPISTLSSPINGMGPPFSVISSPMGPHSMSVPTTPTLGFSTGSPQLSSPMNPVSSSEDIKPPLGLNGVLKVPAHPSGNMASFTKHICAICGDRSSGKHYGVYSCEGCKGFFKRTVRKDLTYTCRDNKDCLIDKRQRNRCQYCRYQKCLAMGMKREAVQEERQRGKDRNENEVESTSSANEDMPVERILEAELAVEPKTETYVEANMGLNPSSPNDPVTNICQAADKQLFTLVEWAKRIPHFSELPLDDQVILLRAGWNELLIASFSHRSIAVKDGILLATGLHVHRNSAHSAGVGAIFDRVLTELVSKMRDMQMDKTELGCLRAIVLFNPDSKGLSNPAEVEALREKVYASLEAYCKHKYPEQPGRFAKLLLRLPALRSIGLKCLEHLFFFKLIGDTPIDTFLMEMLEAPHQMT
Outline: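 Cells plated at 2,000/well, rested 5 hr at 37 C, pin-dosed with DMSO compound solutions, incubated 16 hr, then loaded with B/G FRET substrate for 2 hr at RT before dual-emission fluorescence reading.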

[11] = qHTS assay to identify small molecule agonists of the RXR signaling pathway - cell viability counter screen (AID 1159529)
Outline: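 Steps: seed RXR-alpha-UAS-bla HEK 293T cells in assay medium containing 2% charcoal-stripped FBS; incubate 5 hr; add compounds in DMSO; incubate 16 hr at 37 C; after the bla read, add CellTiter-Glo and read luminescence at 30 min.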

[12] = qHTS assay to identify small molecule antagonists of the retinoid acid receptor (RAR) signaling pathway - cell viability counter screen (AID 1159551); note: % is set by controls: 0 for no effect and ±100 for the full control effect; nearly all actives have a fitted effect of over 35% in size
Outline: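 Following overnight attachment, C3RL4 reporter cells received DMSO-dissolved compounds and then retinol (1 uM final). Six hours later at 37 C, ATP content was measured by CellTiter-Glo luminescence.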

[13] = qHTS assay to identify small molecule antagonists of the retinoic acid receptor (RAR) signaling pathway (AID 1159552)
Outline: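 Retinol at 1 uM final stimulated RARE-luciferase expression in C3RL4 cells exposed to test compounds for 6 hr at 37 C. Reduced luminescence, read 30 min after detection reagent, indicated pathway antagonism.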

[14] = qHTS assay to identify small molecule agonists of the retinoic acid receptor (RAR) signaling pathway (AID 1159553); note: % is set by controls: 0 for no effect and ±100 for the full control effect
Outline: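 Cell line C3RL4, RARE luciferase reporter. Treatment: compounds in DMSO, 6 hr, 37 C, 5% CO2, after overnight plating. Detection: luminescence, 30 min RT after reagent.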

CC(=O)OCC1=C(C(=O)O)N2C(=O)[C@@H](N)[C@H]2SC1
inactive: Potency [1] | outcome [2] | outcome [3] | outcome [4] | Potency [5] | activity, negative = cytotoxicity [6] 5.7% [at 19 µM] | activity change, negative = inhibition [7] 30.2% [at 19 µM] | viability change, negative = cytotoxic [8] -1.2% [at 15.8 µM] | activation [9] 4.04% [at 15.8 µM] | activation [10] -0.797% [at 15.8 µM] | activity change, negative = cytotoxicity [11] -9.25% [at 15.8 µM] | activity change, negative = cytotoxicity [12] 0.328% [at 19 µM] | activity, negative = inhibition [13] -17.1% [at 19 µM] | Potency [14]

CC(C)(C)C(=O)Cl
inactive: Potency [1] | outcome [2] | outcome [3] | outcome [4] | Potency [5] | Potency [6] | Potency [7] | Potency [8] | outcome [9] | Potency [10] | Potency [11] | Potency [12] | Potency [13] | Potency [14]

CC(C)[N+](C)(CCC(C(N)=O)(c1ccccc1)c1ccccc1)C(C)C
inactive: Potency [1] | outcome [2] | outcome [3] | outcome [4] | Potency [5] | Potency [6] | Potency [7] | Potency [8] | outcome [9] | Potency [10] | Potency [11] | Potency [12] | Potency [13]

CC(Cc1ccccc1)NCCn1cnc2c1c(=O)n(C)c(=O)n2C (stereo unspecified)
inactive: Potency [1] | outcome [2] | outcome [3] | outcome [4] | Potency [5] | Potency [6] | Potency [7] | Potency [8] | outcome [9] | Potency [10] | Potency [11] | Potency [12] | Potency [13]

Cc1ccc2c(c1)C1CN(C)CCC1N2 (stereo unspecified)
inactive: Potency [1] | outcome [2] | outcome [3] | outcome [4] | Potency [5] | activity, negative = cytotoxicity [6] 3.75% [at 19 µM] | activity change, negative = inhibition [7] 3.88% [at 19 µM] | viability change, negative = cytotoxic [8] 5.2% [at 15.8 µM] | activation [9] 8.05% [at 15.8 µM] | activation [10] -0.325% [at 15.8 µM] | activity change, negative = cytotoxicity [11] -17.4% [at 15.8 µM] | activity change, negative = cytotoxicity [12] 2.36% [at 19 µM] | activity, negative = inhibition [13] -12.3% [at 19 µM] | Potency [14]

CNC(=O)Oc1cc(C)c(N(C)C)c(C)c1
inactive: Potency [1] | outcome [2] | outcome [3] | outcome [4] | Potency [5] | Potency [6] | Potency [7] | Potency [8] | outcome [9] | Potency [11] | Potency [12] | Potency [13] | Potency [14]
active: Potency [10] 43.7 µM

COc1cc(CC(C)N)cc(OC)c1OC (stereo unspecified)
inactive: Potency [1] | outcome [2] | outcome [3] | outcome [4] | Potency [5] | Potency [6] | Potency [7] | Potency [8] | outcome [9] | Potency [10] | Potency [11] | Potency [12] | Potency [13] | Potency [14]

C[C@@H](N)[C@@H](O)c1ccccc1
inactive: Potency [1] | outcome [2] | outcome [3] | outcome [4] | Potency [5] | Potency [6] | Potency [7] | Potency [8] | outcome [9] | Potency [10] | Potency [11] | Potency [12] | Potency [13] | Potency [14]

Clc1nc(Cl)nc(Nc2ccccc2Cl)n1
inactive: Potency [1] | outcome [2] | outcome [3] | outcome [4] | Potency [5] | Potency [6] | Potency [7] | Potency [8] | outcome [9] | Potency [10] | Potency [11] | Potency [12] | Potency [13] | Potency [14]

N#CN
inactive: Potency [1] | outcome [2] | outcome [3] | outcome [4] | Potency [5] | Potency [6] | Potency [7] | Potency [8] | outcome [9] | Potency [10] | Potency [11] | Potency [12] | Potency [13] | Potency [14]

ClC(Cl)(Cl)Cl
inactive: Potency [1] | outcome [2] | outcome [3] | outcome [4] | Potency [5] | Potency [6] | Potency [7] | Potency [8] | outcome [9] | Potency [10] | Potency [11] | Potency [12] | Potency [13]
